# Inconclusive results are not listed. Entries that show only a call come without a potency. Values without a mark were called inactive. Activity calls are given as the source filed them. Calls follow the shape of the dose curve; as a rule, active = well fitted curve in the direction sought with a large enough effect in the repeat runs; inconclusive = weak or mixed curves; inactive = no such curve, though single readings can be large; an effect the other way counts as inactive or inconclusive.
# Experiments:
# [1] = A CellTox Green Cytotoxicity Assay to monitor cytotoxicity in HEK293 cells - 40 hour (AID 1224871); also: nearly all actives have a fitted effect of over 45% in size
# Outline: (§1)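 HEK293 cells, 600/well, were preincubated 5 hours and then exposed to compounds at 37 C for up to 40 hours. A cell-impermeant cyanine dye staining dead-cell DNA was read by fluorescence at 0, 8, 16, 24, 32 and 40 h time points.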
# [2] = qHTS RealTime-Glo MT Cell Viability Assay in HEK293 cells - 16 hour (AID 1224872); also: nearly all actives have a fitted effect of over 50% in size; also: potency is read from the fitted curve at half-maximal effect; as to activity change, negative = cytotoxicity: top concentration of the series differs between compounds
# Outline: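 Tox21 10K qHTS, HEK293, 600 cells/well, RealTime-Glo reagent co-dispensed with cells; 5 h preincubation, compound by pintool, 37 C, luminescence at 0–40 h.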
# [3] = qHTS RealTime-Glo MT Cell Viability Assay in HepG2 cells - 8 hour (AID 1224873); also: nearly all actives have a fitted effect of over 55% in size
# Outline: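 HepG2 cells mixed with RealTime-Glo MT reagents (NanoLuc plus cell-permeant prosubstrate) were seeded at 600 cells/well, incubated 5 h at 37 C/5% CO2, then pinned with compounds in DMSO; nonlytic luminescence tracked viability during 40 h treatment.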
# [4] = qHTS RealTime-Glo MT Cell Viability Assay in HEK293 cells - 40 hour (AID 1224874); settings: RealTime-Glo luminescence; max response: active compounds read low; also: nearly all actives have a fitted effect of over 50% in size; also: potency is read from the fitted curve at half-maximal effect
# Outline: (§2)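 600 cells/well were plated with the nonlytic NanoLuc/prosubstrate reagent, pre-incubated 5 h, then given 23 nL of compound in DMSO. Incubation at 37 C for 40 h, with luminescence from viable-cell-reduced substrate read repeatedly from 0 h.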
# [5] = A CellTox Green Cytotoxicity Assay to monitor cytotoxicity in HEK293 cells - 24 hour (AID 1224875); also: series mostly up to about 77 µM; nearly all actives have a fitted effect of over 45% in size
# Outline: as §1
# [6] = A CellTox Green Cytotoxicity Assay to monitor cytotoxicity in HepG2 cells - 16 hour (AID 1224876); also: nearly all actives have a fitted effect of over 45% in size
# Outline: (§3)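 HepG2 cells, 600/well, preincubated 5 h with CellTox Green dye, then exposed to Tox21 compounds in DMSO at 37 C for up to 40 h. Dead-cell DNA fluorescence read at the indicated time point.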
# [7] = qHTS RealTime-Glo MT Cell Viability Assay in HepG2 cells - 32 hour (AID 1224877); also: nearly all actives have a fitted effect of over 55% in size
# Outline: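 Cells + NanoLuc/prosubstrate dispensed (600 cells/well) → 5 h at 37 C/5% CO2 → compounds in DMSO transferred → 40 h incubation at 37 C, luminescence read at 0, 8, 16, 24, 32, 40 h.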
# [8] = A CellTox Green Cytotoxicity Assay to monitor cytotoxicity in HepG2 cells - 24 hour (AID 1224878); also: nearly all actives have a fitted effect of over 45% in size
# Outline: as §3
# [9] = A CellTox Green Cytotoxicity Assay to monitor cytotoxicity in HepG2 cells - 40 hour (AID 1224879); also: nearly all actives have a fitted effect of over 40% in size
# Outline: as §3
# [10] = qHTS RealTime-Glo MT Cell Viability Assay in HEK293 cells - 0 hour (AID 1224880)
# Outline: as §2
structure (smiles),measurement,setting,value
C=CCCCCCCCCCCCCCCCC,cytotoxicity increase,[1],-6.74% [at 6.97 µM]
same,"activity change, negative = cytotoxicity",[2],-3.07% [at 6.97 µM]
same,"viability change, negative = cytotoxic",[3],-17.7% [at 6.97 µM]
same,max response,[4],-5.15%
same,activity change,[5],"-1.9% [at 6.97 µM, active compounds read high]"
same,cytotoxicity increase,[6],-18.8% [at 6.97 µM]
same,"activity change, negative = cytotoxic",[7],7.54% [at 6.97 µM]
same,cytotoxicity,[8],-19.1% [at 6.97 µM]
same,cytotoxicity increase,[9],-20.6% [at 6.97 µM]
same,"activity change, negative = cytotoxicity",[10],-0.1% [at 6.97 µM]
CCC(C)(O)CCC=C(C)C (stereo unspecified),Potency,[1],inactive
same,Potency,[2],inactive
same,Potency,[3],inactive
same,max response,[4],-9.96%
same,Potency,[5],inactive
same,Potency,[6],inactive
same,Potency,[7],inactive
same,Potency,[8],inactive
same,Potency,[9],inactive
same,Potency,[10],inactive
Cn1c(=O)c2c(ncn2CC(=O)O)n(C)c1=O,Potency,[1],inactive
same,Potency,[2],inactive
same,Potency,[3],inactive
same,max response,[4],1.42%
same,Potency,[5],inactive
same,Potency,[6],inactive
same,Potency,[7],inactive
same,Potency,[8],inactive
same,Potency,[9],inactive
same,Potency,[10],inactive
CCCOC(=O)c1ccc(C(=O)OCCC)nc1,Potency,[1],inactive
same,Potency,[2],inactive
same,Potency,[3],inactive
same,max response,[4],7.22%
same,Potency,[5],inactive
same,Potency,[6],inactive
same,Potency,[7],inactive
same,Potency,[8],inactive
same,Potency,[9],inactive
same,Potency,[10],inactive
CCCOC(=O)c1ccc(N)cc1,Potency,[1],inactive
same,Potency,[2],inactive
same,Potency,[3],inactive
same,max response,[4],-15%
same,Potency,[5],inactive
same,Potency,[6],inactive
same,Potency,[7],inactive
same,Potency,[8],inactive
same,Potency,[9],inactive
same,Potency,[10],inactive
CCOC(=O)c1ccccc1OC,Potency,[1],inactive
same,Potency,[2],inactive
same,Potency,[3],inactive
same,max response,[4],-4.86%
same,Potency,[5],inactive
same,Potency,[6],inactive
same,Potency,[7],inactive
same,Potency,[8],inactive
same,Potency,[9],inactive
same,Potency,[10],inactive
CC(=N\O)/C(C)=N/O,Potency,[1],inactive
same,Potency,[2],inactive
same,Potency,[3],inactive
same,max response,[4],-18.2%
same,Potency,[5],inactive
same,Potency,[6],inactive
same,Potency,[7],inactive
same,Potency,[8],inactive
same,Potency,[9],inactive
same,Potency,[10],inactive
C1COCO1,Potency,[1],inactive
same,Potency,[2],inactive
same,Potency,[3],inactive
same,max response,[4],-1.05%
same,Potency,[5],inactive
same,Potency,[6],inactive
same,Potency,[7],inactive
same,Potency,[8],inactive
same,Potency,[9],inactive
same,Potency,[10],inactive
CC(CCO)CCc1ccccc1 (stereo unspecified),Potency,[1],inactive
same,Potency,[2],inactive
same,Potency,[3],inactive
same,max response,[4],-8.5%
same,Potency,[5],inactive
same,Potency,[6],inactive
same,Potency,[7],inactive
same,Potency,[8],inactive
same,Potency,[9],inactive
same,Potency,[10],inactive
CC(N)CN (stereo unspecified),Potency,[1],inactive
same,Potency,[2],inactive
same,Potency,[3],inactive
same,max response,[4],2.08%
same,Potency,[5],inactive
same,Potency,[6],inactive
same,Potency,[7],inactive
same,Potency,[8],inactive
same,Potency,[9],inactive
same,Potency,[10],inactive
CCOC(=N)CC(=O)OCC,Potency,[1],inactive
same,Potency,[2],inactive
same,Potency,[3],inactive
same,max response,[4],-25%
same,Potency,[5],inactive
same,Potency,[6],inactive
same,Potency,[7],inactive
same,Potency,[8],inactive
same,Potency,[10],inactive
C=CC(C)=CCC=C(C)C,Potency,[1],inactive
same,Potency,[2],inactive
same,Potency,[3],inactive
same,max response,[4],4.34%
same,Potency,[5],inactive
same,Potency,[6],inactive
same,Potency,[7],inactive
same,Potency,[8],inactive
same,Potency,[9],inactive
same,Potency,[10],inactive
Nc1ccc(S(=O)(=O)O)cc1,Potency,[1],inactive
same,Potency,[2],inactive
same,Potency,[3],inactive
same,max response,[4],0.165%
same,Potency,[5],inactive
same,Potency,[6],inactive
same,Potency,[7],inactive
same,Potency,[8],inactive
same,Potency,[9],inactive
same,Potency,[10],inactive
C[C@]12CCC(=O)C=C1C=C[C@@H]1[C@@H]2CC[C@@]2(C)[C@H]1CC[C@@]21CCC(=O)O1,Potency,[1],inactive
same,Potency,[2],inactive
same,Potency,[3],inactive
same,max response,[4],-25.7%
same,Potency,[5],inactive
same,Potency,[6],inactive
same,Potency,[7],inactive
same,Potency,[8],inactive
same,Potency,[10],inactive
O=C(O)c1ccccc1NCCc1ccccc1,Potency,[1],inactive
same,Potency,[2],inactive
same,Potency,[3],inactive
same,max response,[4],-0.281%
same,Potency,[5],inactive
same,Potency,[6],inactive
same,Potency,[7],inactive
same,Potency,[8],inactive
same,Potency,[10],inactive
C[C@@H]1C[C@H]2[C@@H]3CCC4=CC(=O)C=C[C@]4(C)[C@@]3(F)[C@@H](O)C[C@]2(C)[C@H]1C(=O)CO,Potency,[1],inactive
same,Potency,[2],inactive
same,Potency,[3],inactive
same,max response,[4],-9.79%
same,Potency,[5],inactive
same,Potency,[6],inactive
same,Potency,[7],inactive
same,Potency,[8],inactive
same,Potency,[9],inactive
same,Potency,[10],inactive
Nc1ccc(C(=O)OCCCOC(=O)c2ccc(N)cc2)cc1,Potency,[1],inactive
same,Potency,[2],49 µM (active)
same,Potency,[3],inactive
same,Potency,[4],38.9 µM (active)
same,Potency,[5],inactive
same,Potency,[6],inactive
same,Potency,[7],inactive
same,Potency,[8],inactive
same,Potency,[9],inactive
same,Potency,[10],inactive
CC(C)OCC1CO1 (stereo unspecified),Potency,[1],inactive
same,Potency,[2],inactive
same,Potency,[3],inactive
same,max response,[4],11.5%
same,Potency,[5],inactive
same,Potency,[6],inactive
same,Potency,[7],inactive
same,Potency,[8],inactive
same,Potency,[9],inactive
same,Potency,[10],inactive
[O]=[Bi],cytotoxicity increase,[1],-5.17% [at 6.97 µM]
same,"activity change, negative = cytotoxicity",[2],3.35% [at 6.97 µM]
same,"viability change, negative = cytotoxic",[3],0.919% [at 6.97 µM]
same,max response,[4],3.42%
same,activity change,[5],"-2.05% [at 6.97 µM, active compounds read high]"
same,cytotoxicity increase,[6],-7.67% [at 6.97 µM]
same,"activity change, negative = cytotoxic",[7],5.58% [at 6.97 µM]
same,cytotoxicity,[8],-9.9% [at 6.97 µM]
same,cytotoxicity increase,[9],-12.6% [at 6.97 µM]
same,"activity change, negative = cytotoxicity",[10],1.4% [at 6.97 µM]
Cc1oc(C)c(C(=O)Nc2ccccc2)c1C,Potency,[1],inactive
same,Potency,[2],34.7 µM (active)
same,Potency,[3],inactive
same,Potency,[4],24.5 µM (active)
same,Potency,[5],inactive
same,Potency,[6],inactive
same,Potency,[7],inactive
same,Potency,[8],inactive
same,Potency,[10],inactive
